The nature of test [1]: ACEA_ER_80hr: ACEA Biosciences xCELLigence Real-Time Cell Analysis on Estrogen Receptor Agonism for Proliferation (AID 2282667; active means hit-call score of the fitted dose curve at least 0.9, where 1 is the maximum). The note with it: T47D proliferation, impedance (xCELLigence), 80 h. Put shortly: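 T-47D cells monitored by electrical impedance (xCELLigence) with compound present throughout; 80 h timepoint, positive-direction fitting versus DMSO. Eight-point 1:4 dilutions from 100 uM final, duplicate plates.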

Test [2] is described as follows: ATG_CRE_CIS: Attagene CIS-FACTORIAL HepG2 Assay for human cAMP Responsive Element (CRE) binding protein 3 (AID 2282926). The note with it: HepG2 CRE cis-reporter, Attagene multiplexed mRNA; actives raise or lower the signal. Put shortly:
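Induced reporter mRNA from a CRE cis element, measured in HepG2 among many multiplexed units at 24 h. Detection used RT-PCR plus capillary electrophoresis of fluorescent fragments; DMSO served as negative control.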

Test [3] concerns the target CCAAT/enhancer-binding protein beta (Homo sapiens) (UniProt P17676). Description: ATG_C_EBP_CIS: Attagene CIS-FACTORIAL HepG2 Assay for human CCAAT/Enhancer Binding Protein (C/EBP) beta (AID 2282927). The note with it: HepG2 Attagene cis-factorial transcription factor reporter; actives raise or lower the signal. Put shortly:
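Following a 24 h incubation with test chemical, transfected HepG2 cells yielded RNA whose reporter transcripts were quantified by RT-PCR and fluorescent capillary electrophoresis, with DMSO serving as baseline for bidirectional fitting.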

Test [4] in a line: ATG_CMV_CIS: Attagene CIS-FACTORIAL HepG2 Assay for human CMV (Internal Marker) (AID 2282928).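 Further: endpoint acts as a background internal control marker rather than a target.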 The settings on record: HepG2 CMV promoter reporter, transcription factor profiling; actives raise or lower the signal. The essentials:
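24 h chemical treatment, HepG2 with transient multi-reporter transfection; RNA → oligo(dT) RT → PCR → 6-FAM extension → HpaI digest → CE fluorescence. Bidirectional fit, DMSO negative control.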

Test [5] has as its target Aryl hydrocarbon receptor (Homo sapiens) (UniProt P35869). Description: ATG_Ahr_CIS: Attagene CIS-FACTORIAL HepG2 Assay for human Aryl Hydrocarbon Receptor (Ahr) (AID 2282930). The note with it: HepG2 AhR cis-factorial reporter transcription; actives raise or lower the signal. The essentials:
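Values derive from bidirectional fitting against DMSO negative control. Underlying signal: cis-element reporter mRNA in transiently transfected HepG2, harvested 24 h post-dose and measured by RT-PCR plus capillary electrophoresis.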

A short description of test [6]: ATG_AP_1_CIS: Attagene CIS-FACTORIAL HepG2 Assay for human Activator Protein 1 (AP-1) (AID 2282931). The settings on record: HepG2 Attagene cis-factorial AP-1 reporter mRNA; actives raise or lower the signal. The essentials:
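Readout is reporter transcript level from endogenous transcription factor activity, quantified by RT-PCR with fluorescent primer extension and capillary electrophoresis. Transiently transfected HepG2 cells, 24 h exposure. Curves fitted both directions versus DMSO.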

Test [7] can be described thus: ATG_AP_2_CIS: Attagene CIS-FACTORIAL HepG2 Assay for human Activator Protein 2 (AP-2) (AID 2282932). The settings on record: HepG2 AP-2 cis-reporter, Attagene transcription factor profiling; actives raise or lower the signal. The essentials:
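Assay in transfected HepG2 with promoter-regulated reporters, 24 h incubation after dosing. Signal is reporter mRNA fluorescence (RT-PCR, capillary electrophoresis), analysed for both increases and decreases relative to DMSO controls.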

The nature of test [8]: ATG_BRE_CIS: Attagene CIS-FACTORIAL HepG2 Assay for human Bone Morphogenetic Protein (BMP) Response Element (BRE) (AID 2282933). The settings on record: HepG2 BMP response element reporter, Attagene transcription factor profiling; actives raise or lower the signal. Put shortly: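 Read-out: reporter mRNA induction quantified by RT-PCR and capillary electrophoresis after 24 h chemical exposure of transfected HepG2 cells. Endogenous factor activity on the BMP response element; gain or loss fitted against DMSO baseline.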

The target of test [9] is Retinoic acid receptor alpha (Homo sapiens) (UniProt P10276). Description: ATG_DR5_RAR_CIS: Attagene CIS-FACTORIAL HepG2 Assay for human Retinoic Acid Receptor Alpha (RARE), DR5 submotif (AID 2282934).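 On AC50: reporter responds to endogenous RAR alpha beta and gamma in HepG2 not RARA alone.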 The settings on record: HepG2 Attagene cis-factorial RARE DR5 reporter, mRNA; actives raise or lower the signal. The essentials:
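Endpoint fitted in both directions relative to DMSO as negative control. It reflects DR5 cis-element reporter mRNA induction in transiently transfected HepG2 cells, measured 24 h after dosing through RT-PCR and fluorescent capillary electrophoresis.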

Test [10] deals with Transcription factor E2F1 (Homo sapiens) (UniProt Q01094). Description: ATG_E2F_CIS: Attagene CIS-FACTORIAL HepG2 Assay for human E2F Transcription Factor 1 (AID 2282935). The note with it: HepG2 Attagene cis-reporter, E2F reporter RNA transcripts; actives raise or lower the signal. Put shortly: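 In this cis-factorial format, endogenous factor activity drives transfected reporters in HepG2; transcripts collected at 24 h are quantified by fluorescence after RT-PCR and capillary separation.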

Test [11] in a line: ATG_E_Box_CIS: Attagene CIS-FACTORIAL HepG2 Assay for human Enhancer Box (E-box) (AID 2282936). The settings on record: HepG2 E-box cis-reporter transcription, actives raise or lower the signal. Put shortly: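 Measured 24 h post-dosing in HepG2 cells transfected with multiple cis-regulated reporter units, signal being reporter mRNA induction detected by fluorescent RT-PCR with capillary electrophoresis; gain or loss fitted against DMSO.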

Test [12] in a line: ATG_M_61_CIS: Attagene CIS-FACTORIAL HepG2 Assay for M61 Transcription Factor (Internal Marker) (AID 2282937). The note with it: HepG2 Attagene CIS-FACTORIAL M61 internal marker reporter; actives raise or lower the signal. Put shortly: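 Readout is reporter mRNA by RT-PCR, fluorescent primer extension and capillary electrophoresis, with gain or loss fitted relative to DMSO. Transfected HepG2 cells carrying endogenous-TF-driven cis reporters were exposed to chemicals for 24 hours.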

A short description of test [13]: ATG_EGR_CIS: Attagene CIS-FACTORIAL HepG2 Assay for human Early Growth Response 1 (EGR1) (AID 2282938). The settings on record: HepG2 Attagene CIS-FACTORIAL EGR reporter mRNA; actives raise or lower the signal. The essentials:
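After 24 h compound exposure, RNA from reporter-transfected HepG2 cells was reverse-transcribed, PCR-amplified, fluorescently labelled and resolved by capillary electrophoresis. EGR1 reporter transcript changes, up or down, were fitted against DMSO, reflecting endogenous transcription-factor activity.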

Test [14] can be described thus: ATG_M_19_CIS: Attagene CIS-FACTORIAL HepG2 Assay for M19 Transcription Factor (Internal Marker) (AID 2282939). The note with it: HepG2 Attagene CIS-FACTORIAL M19 internal marker reporter; actives raise or lower the signal. Put shortly: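 Readout: fluorescent reporter-transcript fragments by capillary electrophoresis after RT-PCR. Human HepG2 liver cells carried transfected MRTU constructs reporting endogenous transcription-factor activity; exposure 24 h. Gain or loss of signal fitted relative to DMSO.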

Test [15] is described as follows: ATG_ERE_CIS: Attagene CIS-FACTORIAL HepG2 Assay for Estrogen Response Element (ERE) (AID 2282940). The note with it: HepG2 ERE cis-reporter, Attagene RNA transcript; actives raise or lower the signal. Put shortly: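 Readout: reporter mRNA induction by RT-PCR, FAM-labelled primer extension, HpaI digestion and capillary electrophoresis, 24 h after dosing transfected HepG2 cells. Endogenous transcription factors act on cis-element-regulated reporters. Gain or loss fitted against DMSO.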

A short description of test [16]: ATG_Ets_CIS: Attagene CIS-FACTORIAL HepG2 Assay for human Erythroblast Transformation Specific (ETS) (AID 2282941). The note with it: HepG2 ETS cis-reporter transcription, actives raise or lower the signal. The essentials: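 Cis-regulated reporter mRNA induction in HepG2 (transient transfection), 24 h exposure, RT-PCR plus capillary electrophoresis detection; DMSO serves as negative control and baseline.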

The target of test [17] is Hepatocyte nuclear factor 3-beta (Homo sapiens) (UniProt Q9Y261). Description: ATG_FoxA2_CIS: Attagene CIS-FACTORIAL HepG2 Assay for human Forkhead box A2 (FOXA2) (AID 2282942). The settings on record: HepG2 cis-reporter transcription factor activity, 24 h; actives raise or lower the signal. The essentials: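 Endogenous transcription factor activity is captured via cis-element-driven reporter transcripts in transfected HepG2. Total RNA taken at 24 h post-dosing; labelled RT-PCR products resolved by capillary electrophoresis. Gain or loss fitted versus DMSO.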

A short description of test [18]: ATG_FoxO_CIS: Attagene CIS-FACTORIAL HepG2 Assay for human Forkhead box O (FoxO) (AID 2282943). The note with it: HepG2 Attagene cis-reporter, FoxO element, mRNA; actives raise or lower the signal. The essentials:
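Values reflect reporter mRNA induction or loss in HepG2 cells 24 h post-dosing, fitted bidirectionally with DMSO as negative control and baseline. Detection used RT-PCR and fluorescence capillary electrophoresis.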

Test [19] in a line: ATG_GATA_CIS: Attagene CIS-FACTORIAL HepG2 Assay for human GATA Binding Protein (AID 2282944). The note with it: HepG2 GATA cis-element reporter, Attagene multiplex mRNA; actives raise or lower the signal. The essentials:
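Read-out: fluorescent reporter mRNA fragments resolved by capillary electrophoresis after RT-PCR. Human liver HepG2 cells carried transiently transfected cis-regulated reporter constructs; chemicals incubated 24 h; gain or loss of signal fitted relative to DMSO.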

A short description of test [20]: ATG_DR4_LXR_CIS: Attagene CIS-FACTORIAL HepG2 Assay for human Liver X Receptor (LXR), DR4 submotif (AID 2282929). The note with it: HepG2 Attagene DR4 cis-reporter, mRNA transcription; actives raise or lower the signal. The essentials:
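The endpoint is DR4-element-driven reporter transcripts after 24 h chemical exposure of transfected HepG2 cells. These were measured via RT-PCR and capillary electrophoresis, and gain or loss of signal was fitted relative to DMSO controls.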

Results filed as inconclusive are left out. The source made the active and inactive calls. How the source made its calls, unless noted: active means hit-call score of the fitted dose curve at least 0.9, where 1 is the maximum; inactive means score below 0.9.

Sequence of Retinoic acid receptor alpha (Homo sapiens) (P10276 whole entry, looked up): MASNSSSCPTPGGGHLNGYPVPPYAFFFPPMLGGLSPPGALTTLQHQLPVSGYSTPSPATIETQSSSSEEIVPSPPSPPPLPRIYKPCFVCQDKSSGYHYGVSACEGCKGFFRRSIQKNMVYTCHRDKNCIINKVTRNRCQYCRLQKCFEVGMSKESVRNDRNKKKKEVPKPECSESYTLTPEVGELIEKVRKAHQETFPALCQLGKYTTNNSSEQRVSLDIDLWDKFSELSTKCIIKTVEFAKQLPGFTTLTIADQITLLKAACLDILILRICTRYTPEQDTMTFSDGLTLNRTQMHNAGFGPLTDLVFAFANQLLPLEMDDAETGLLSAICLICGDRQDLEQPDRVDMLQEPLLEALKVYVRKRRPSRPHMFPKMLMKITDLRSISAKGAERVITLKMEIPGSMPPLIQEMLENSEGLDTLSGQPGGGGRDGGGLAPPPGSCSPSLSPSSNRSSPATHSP
Sequence of Hepatocyte nuclear factor 3-beta (Homo sapiens) (Q9Y261 whole entry, looked up): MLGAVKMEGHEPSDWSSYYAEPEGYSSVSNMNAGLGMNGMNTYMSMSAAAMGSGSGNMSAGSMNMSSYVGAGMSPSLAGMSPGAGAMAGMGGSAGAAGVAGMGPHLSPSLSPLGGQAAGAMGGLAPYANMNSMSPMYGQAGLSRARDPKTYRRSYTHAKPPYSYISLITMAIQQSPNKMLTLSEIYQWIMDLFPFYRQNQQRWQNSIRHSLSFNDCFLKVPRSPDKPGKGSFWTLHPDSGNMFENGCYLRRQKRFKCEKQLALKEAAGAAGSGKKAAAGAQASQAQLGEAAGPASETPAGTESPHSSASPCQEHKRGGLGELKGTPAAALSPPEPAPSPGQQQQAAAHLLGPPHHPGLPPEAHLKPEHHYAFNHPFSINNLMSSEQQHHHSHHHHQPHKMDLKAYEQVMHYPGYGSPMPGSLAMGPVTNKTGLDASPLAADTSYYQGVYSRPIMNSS
Sequence of Aryl hydrocarbon receptor (Homo sapiens) (P35869 whole entry, looked up): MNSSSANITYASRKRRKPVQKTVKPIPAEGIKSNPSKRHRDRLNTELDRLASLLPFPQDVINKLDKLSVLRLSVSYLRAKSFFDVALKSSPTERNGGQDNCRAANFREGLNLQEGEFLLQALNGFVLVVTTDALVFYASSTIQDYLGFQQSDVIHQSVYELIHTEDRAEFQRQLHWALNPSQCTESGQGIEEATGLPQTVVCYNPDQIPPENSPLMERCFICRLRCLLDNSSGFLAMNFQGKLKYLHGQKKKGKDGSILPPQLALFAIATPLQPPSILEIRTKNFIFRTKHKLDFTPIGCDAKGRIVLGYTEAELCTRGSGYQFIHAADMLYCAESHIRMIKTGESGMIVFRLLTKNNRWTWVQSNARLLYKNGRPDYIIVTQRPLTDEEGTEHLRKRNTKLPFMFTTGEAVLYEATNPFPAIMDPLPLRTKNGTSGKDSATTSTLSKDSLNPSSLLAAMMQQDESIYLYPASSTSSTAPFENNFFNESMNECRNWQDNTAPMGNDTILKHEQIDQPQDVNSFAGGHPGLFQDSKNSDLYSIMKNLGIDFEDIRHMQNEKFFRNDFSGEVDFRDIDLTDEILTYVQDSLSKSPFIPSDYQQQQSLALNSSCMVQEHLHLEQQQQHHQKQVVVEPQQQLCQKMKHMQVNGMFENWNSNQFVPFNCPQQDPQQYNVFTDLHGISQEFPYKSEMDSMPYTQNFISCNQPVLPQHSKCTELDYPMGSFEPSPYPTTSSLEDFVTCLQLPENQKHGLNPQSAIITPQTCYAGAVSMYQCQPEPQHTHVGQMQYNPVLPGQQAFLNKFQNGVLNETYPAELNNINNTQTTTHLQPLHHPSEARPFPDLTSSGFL
Sequence of Transcription factor E2F1 (Homo sapiens) (Q01094 whole entry, looked up): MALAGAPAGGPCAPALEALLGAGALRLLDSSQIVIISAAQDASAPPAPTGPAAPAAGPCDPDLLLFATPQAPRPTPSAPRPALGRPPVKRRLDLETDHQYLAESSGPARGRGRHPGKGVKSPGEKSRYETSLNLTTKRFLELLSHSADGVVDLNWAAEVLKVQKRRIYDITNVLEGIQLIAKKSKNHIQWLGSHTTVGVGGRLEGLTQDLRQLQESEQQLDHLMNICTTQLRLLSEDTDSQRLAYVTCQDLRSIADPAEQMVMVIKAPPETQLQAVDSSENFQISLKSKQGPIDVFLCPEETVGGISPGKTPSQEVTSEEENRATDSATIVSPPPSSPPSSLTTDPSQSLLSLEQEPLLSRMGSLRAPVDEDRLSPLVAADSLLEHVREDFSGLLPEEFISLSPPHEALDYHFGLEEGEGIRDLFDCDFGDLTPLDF
Sequence of CCAAT/enhancer-binding protein beta (Homo sapiens) (P17676 whole entry, looked up): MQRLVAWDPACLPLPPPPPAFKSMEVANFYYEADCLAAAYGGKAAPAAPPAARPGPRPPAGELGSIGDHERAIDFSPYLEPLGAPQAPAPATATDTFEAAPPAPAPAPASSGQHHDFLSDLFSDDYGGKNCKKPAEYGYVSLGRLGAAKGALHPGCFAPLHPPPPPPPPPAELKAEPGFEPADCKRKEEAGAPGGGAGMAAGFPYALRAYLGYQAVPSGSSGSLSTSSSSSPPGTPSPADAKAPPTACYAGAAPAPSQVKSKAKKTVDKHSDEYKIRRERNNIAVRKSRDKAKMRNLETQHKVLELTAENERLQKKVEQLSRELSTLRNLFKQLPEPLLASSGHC

Turning to `O=C(O)C(F)(F)C(F)(F)C(F)(F)OC(F)(C(F)(F)F)C(F)(F)F`, the outcome in [1], in [2], in [3], in test [4], in test [5] and in test [6] was inactive. Further, the outcome in [7], in test [8], in test [9], in test [10], in [11] and in test [12] was inactive. Moreover, the compound was classed as inactive in [13], in [14], in [15], in [16], in test [17] and in test [18]. In [19], the compound was classed as inactive.
The AC50 is the midpoint of the concentration-response curve, whichever way the signal moves. Turning to `CCCCCCCCn1sc(Cl)c(Cl)c1=O`, the half-maximal activity concentration (AC50) in test [1] was 0.023 µM (active); in [5] it was 6.89 µM (active); in test [6] it was 13.8 µM (active); in test [7], 11.1 µM (active); in test [9] it was 5.39 µM (active); in test [16], 6.69 µM (active). The AC50 is 8.19 µM (active) in test [17] and 20.5 µM (active) in test [19]. The compound was classed as inactive in [2], in test [3], in test [4], in test [8], in [10] and in [11]. For the same compound, the call in [12], in test [13], in test [14] and in [18] was inactive.
Regarding `CCOC(=O)CC(=O)C(F)(F)C(F)(F)F`, the concentration at half-maximal activity (AC50) in test [1] is 9.87 µM (active). Besides, the compound was classed as inactive in test [2], in test [3], in test [4], in test [20], in test [7] and in test [8]. Moreover, the call in test [9], in [10], in test [11], in test [12], in [13] and in test [15] was inactive. Besides, the compound was classed as inactive in test [16], in [17] and in test [18].
`CC(C)=CCCC(C)O` (stereo not drawn): the call in test [1], in test [2], in test [3], in [4], in [5] and in test [8] was inactive. Moreover, the outcome in test [9], in [10], in test [11], in [12], in [13] and in test [14] was inactive. The result in test [17], in [18] and in test [19] was inactive.

For the origin of these results see PubChem BioAssay (EPA / NIEHS).
